# Experimental data taken from PubChem BioAssay (NCATS).
# Values joined by “and” are separate entries in the source; they are usually repeats but may differ in a detail not shown here. Equal entries are not always repeated. Records with an inconclusive call do not appear. Entries that show only a call come without a potency. Active and inactive are the calls of the source. Unless noted, calls come from the whole dose curve; as a rule, active = well fitted curve in the direction sought with a large enough effect; inconclusive = small, poorly fitted or top-dose-only effect, or another doubt; inactive = no such curve, though single readings can be large; an effect the other way counts as inactive or inconclusive.
# Key:
# [1] = Cell Viability - BJ (AID 421; calls by dose curve;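 note: potency is the fitted concentration of half-maximal effect; cells exposed to compound for 40 hours at 37 °C before readout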); details: BJ fibroblast viability, qHTS
# How it was run: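 Cytotoxicity in human BJ foreskin fibroblasts is scored as loss of cellular ATP after a 40-hour exposure, measured by luciferase luminescence. Controls are DMSO and 100 uM tamoxifen.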
# [2] = Cell Viability - Jurkat (AID 426;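 active = dose-dependent loss of cell ATP signal giving a full or clear fitted curve, ranked by lower potency value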; note: potency is the fitted concentration of half-maximal effect); details: qHTS
# How it was run: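 Jurkat (clone E6-1, human T-cell leukemia) cells, 5000/well in complete medium, were exposed to compound for 40 hr at 37 °C. Viability was read as intracellular ATP by CellTiter-Glo luminescence; AC50 came from Hill fits of concentration-response data.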
# [3] = Cell Viability - Hek293 (AID 427;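 active = compounds whose dose-response curve shows a full or clear partial loss of cell viability, called from curve shape rather than a numeric limit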;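 note: potency is the fitted concentration of half-maximal effect; cells exposed to compound for 40 hours at 37 °C before reading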); details: qHTS
# How it was run: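 qHTS, human embryonic kidney (adenovirus-transformed) cells; 40 hr cpd, 37 °C; CellTiter-Glo ATP luminescence. Norm: DMSO = 0, 100 uM tamoxifen = 100% inhibition. Hill-fit AC50.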
# [4] = Cell Viability - SK-N-SH (AID 435; calls by dose curve;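 note: potency is the fitted concentration of half-maximal effect; compound exposure lasted 40 h at 37 °C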); details: SK-N-SH neuroblastoma cell viability qHTS
# How it was run: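 SK-N-SH human neuroblastoma cells (1500/well) were exposed to compounds in complete medium for 40 h at 37 °C, and intracellular ATP was then measured by CellTiter-Glo luminescence. AC50 was taken from Hill fits, normalized to DMSO and 100 uM tamoxifen.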
# [5] = Cell Viability - HUV-EC-C (AID 542); details: HUV-EC-C endothelial cell viability, qHTS; series mostly up to 92.2 µM; note: nearly all actives have a fitted effect of over 35% in size
# How it was run: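 HUV-EC-C normal human vascular endothelial cells, 1000 cells/well, pre-incubated 5 hr at 37 °C, then exposed to compounds for 40 hr at 37 °C in complete medium. Viability measured as intracellular ATP by CellTiter-Glo luminescence; AC50 from Hill fits.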
# [6] = Cell Viability - H-4-II-E (AID 543); details: H-4-II-E rat hepatoma viability; series mostly up to 92.2 µM; note: nearly all actives have a fitted effect of over 35% in size
# How it was run: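 Rat hepatoma H-4-II-E cells (1500/well) were plated, incubated 5 hr at 37 °C, then exposed to compounds for 40 hr at 37 °C. Cellular ATP was read by CellTiter-Glo luminescence; AC50 came from Hill-equation fits of concentration-response data.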
# [7] = Cell Viability - Renal Proximal Tubule (AID 545); details: renal proximal tubule cells viability; series mostly up to 91.7 µM; note: nearly all actives have a fitted effect of over 40% in size
# How it was run: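 Primary rat renal proximal tubule cells (1000/well) were treated with compounds for 40 hr at 37 °C in complete medium. Intracellular ATP was measured by CellTiter-Glo luminescence, and AC50 values came from Hill-equation fits of concentration-response data.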
# [8] = Cell Viability - LYMP2-015 (AID 971); details: LYMP2-015 lymphoblastoid cell viability; series mostly up to 92.2 µM; note: nearly all actives have a fitted effect of over 55% in size
# How it was run: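 Human lymphoblastoid cells (2500/well) in complete medium were preincubated 5 hr at 37 C, then compound-treated 24 hr at 37 C. Intracellular ATP was read by CellTiter-Glo luminescence after 30 min at room temperature; AC50 came from Hill-equation concentration-response fits.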
# [9] = Cell Viability - LYMP2-019 (AID 973); details: LYMP2-019 lymphoblastoid cell line viability; series mostly up to 92.2 µM; note: nearly all actives have a fitted effect of over 55% in size
# How it was run: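 Human lymphoblastoid cells were seeded at 2500 cells/well, preincubated 5 hr at 37 C, then exposed to compounds for 24 hr at 37 C in complete medium. Intracellular ATP was measured by CellTiter-Glo luminescence; AC50 from Hill fits.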
# [10] = Cell Viability - LYMP2-012 (AID 982); details: LYMP2-012 lymphoblastoid cell viability qHTS; series mostly up to 92.2 µM;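 note: cellular ATP by luciferase luminescence where a drop means cytotoxicity; cells exposed to compound for one day before reading; nearly all actives have a fitted effect of over 55% in size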
# [11] = Cell Viability - LYMP2-020 (AID 986); details: series mostly up to 92.2 µM; note: nearly all actives have a fitted effect of over 55% in size
# How it was run: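 Human lymphoblastoid cells, 2500/well, were pre-incubated 5 hr at 37 C, then exposed to compounds for 24 hr at 37 C in complete medium. Intracellular ATP was read by CellTiter-Glo luminescence, and AC50 was derived by Hill fitting of concentration-response data.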
# [12] = Cell Viability - LYMP2-022 (AID 987); details: LYMP2-022 lymphoblastoid cell viability; series mostly up to 92.2 µM; note: nearly all actives have a fitted effect of over 55% in size; note: potency is the fitted concentration of half-maximal effect
# How it was run: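 Human lymphoblastoid cells, 2500/well, preincubated 5 hr at 37 C, then exposed to compounds over a concentration range for 24 hr at 37 C in complete medium. Viability read as intracellular ATP by CellTiter-Glo luminescence after 30 min at room temperature; AC50 from Hill fits.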
# [13] = Cell Viability - LYMP2-026 (AID 989); details: LYMP2-026 lymphoblastoid cell viability, qHTS; series mostly up to 92.2 µM; note: nearly all actives have a fitted effect of over 50% in size
# How it was run: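 Human lymphoblastoid cells (2500/well) in complete medium were preincubated 5 hr at 37 C, then exposed to compounds for 24 hr at 37 C. Cellular ATP was read by CellTiter-Glo luminescence; AC50 from Hill-equation fits of concentration-response data.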
# [14] = Cell Viability - LYMP1-002 - Assay at 40 hr (AID 994); details: LYMP1-002 lymphoblastoid cell viability; series mostly up to 92.2 µM; note: nearly all actives have a fitted effect of over 60% in size
# How it was run: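 Human lymphoblastoid cells, 2500/well in complete medium, were preincubated 5 hr at 37 C, then exposed to compounds for 40 hr at 37 C. Intracellular ATP was read by CellTiter-Glo luminescence after 30 min at room temperature; AC50 from Hill-equation fits.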
# [15] = qHTS assay for small molecule agonists of retinoid X receptor alpha signaling (AID 588544; calls by dose curve); details: HEK293T RXRa-UAS-bla, beta-lactamase reporter, 18 h; 530 nm emission
# [16] = biological target: Retinoic acid receptor RXR-alpha (Homo sapiens) (UniProt P19793); test: as above; details: HEK293T RXRa-UAS-bla, beta-lactamase reporter, 18 h; series mostly up to 76.7 µM
# [17] = qHTS assay for small molecule antagonists of retinoid X receptor alpha signaling (AID 588546; active = well fitted inhibition curve with a large enough effect in the signal ratio, with a control signal flat, not every such curve was filed as active; the % refers to the signal ratio;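 note: cells stimulated with 9-cis-retinoic acid as agonist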); details: HEK293T RXRa-UAS-bla, beta-lactamase ratio, antagonist mode; measured here: W530 green channel, cytotoxicity proxy
# How it was run: (§1)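 Beta-lactamase reporter inhibition, read as CCF4 fluorescence ratio (ex 405, em 460/530 nm) after 2 h at RT. HEK293T UAS-bla cells, 2500/well, were stimulated with 9-cis-RA at 500 or 100 nM final alongside test compound for 18 h at 37 C.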
# [18] = biological target: Retinoic acid receptor RXR-alpha (Homo sapiens) (UniProt P19793); test: as above; details: HEK293T RXRa-UAS-bla, beta-lactamase ratio, antagonist mode
# How it was run: as §1
# [19] = biological target: Voltage-gated inwardly rectifying potassium channel KCNH2 (Homo sapiens) (UniProt Q12809); test: qHTS Assay for Small Molecule Inhibitors of the Human hERG Channel Activity (AID 588834); details: U2OS BacMam hERG, FluxOR thallium flux fluorescence; series mostly up to 92.2 µM;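 note: lower thallium flux fluorescence means stronger hERG block; nearly all actives have a fitted effect of over 50% in size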; note: potency is the fitted concentration of half-maximal effect
# How it was run: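 U2OS cells transduced with hERG via BacMam (MOI ~100), plated 2000/well, loaded with FluxOR thallium dye, compound ~10 min, then stimulation buffer; fluorescence decrease read kinetically; AC50 from Hill fits.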
# [20] = biological target: Thyroid hormone receptor beta (Homo sapiens) (UniProt P10828); test: qHTS assay for small molecule agonists of thyroid hormone receptor beta signaling (AID 588545; calls by dose curve); details: TR-UAS-bla GripTite HEK 293, beta-lactamase ratio, agonist mode, 18 h; series mostly up to 76.7 µM
# How it was run: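 TR-UAS-bla-GripTite HEK 293 cells in medium with 2% charcoal/dextran FBS, 0.1 mM NEAA and 1 mM sodium pyruvate were treated with titrated compounds for 18 hrs at 37 C. Beta-lactamase reporter was read with CCF4 dye (ex 405, em 460/530 nm); EC50 from Hill fits.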
# Chain of Thyroid hormone receptor beta (Homo sapiens) (P10828 whole entry, looked up): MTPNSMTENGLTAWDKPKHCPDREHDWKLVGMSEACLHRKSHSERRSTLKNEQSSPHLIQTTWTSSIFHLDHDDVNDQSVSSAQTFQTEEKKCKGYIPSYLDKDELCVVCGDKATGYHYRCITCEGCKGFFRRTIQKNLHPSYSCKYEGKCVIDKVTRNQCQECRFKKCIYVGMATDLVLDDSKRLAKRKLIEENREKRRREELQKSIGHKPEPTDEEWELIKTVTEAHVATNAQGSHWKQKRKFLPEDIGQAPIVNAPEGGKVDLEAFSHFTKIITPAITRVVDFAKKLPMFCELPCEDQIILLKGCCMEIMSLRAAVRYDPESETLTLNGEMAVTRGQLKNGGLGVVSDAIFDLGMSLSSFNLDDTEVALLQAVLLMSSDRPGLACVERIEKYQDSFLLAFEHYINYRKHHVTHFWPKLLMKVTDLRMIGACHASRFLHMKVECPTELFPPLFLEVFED
# Chain of Retinoic acid receptor RXR-alpha (Homo sapiens) (P19793 whole entry, looked up): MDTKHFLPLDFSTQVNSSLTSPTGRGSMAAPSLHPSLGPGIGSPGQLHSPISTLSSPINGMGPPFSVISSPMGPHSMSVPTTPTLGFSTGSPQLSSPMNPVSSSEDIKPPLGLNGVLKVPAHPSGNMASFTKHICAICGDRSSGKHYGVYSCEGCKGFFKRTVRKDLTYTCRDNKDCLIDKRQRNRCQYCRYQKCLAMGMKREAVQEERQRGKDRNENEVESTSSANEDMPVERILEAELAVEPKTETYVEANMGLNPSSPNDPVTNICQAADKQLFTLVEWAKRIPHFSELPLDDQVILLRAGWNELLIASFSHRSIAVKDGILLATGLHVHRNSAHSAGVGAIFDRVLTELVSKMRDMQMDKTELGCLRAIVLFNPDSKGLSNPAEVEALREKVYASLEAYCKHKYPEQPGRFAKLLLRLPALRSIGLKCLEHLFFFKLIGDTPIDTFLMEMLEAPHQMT
# Chain of Voltage-gated inwardly rectifying potassium channel KCNH2 (Homo sapiens) (Q12809 whole entry, looked up): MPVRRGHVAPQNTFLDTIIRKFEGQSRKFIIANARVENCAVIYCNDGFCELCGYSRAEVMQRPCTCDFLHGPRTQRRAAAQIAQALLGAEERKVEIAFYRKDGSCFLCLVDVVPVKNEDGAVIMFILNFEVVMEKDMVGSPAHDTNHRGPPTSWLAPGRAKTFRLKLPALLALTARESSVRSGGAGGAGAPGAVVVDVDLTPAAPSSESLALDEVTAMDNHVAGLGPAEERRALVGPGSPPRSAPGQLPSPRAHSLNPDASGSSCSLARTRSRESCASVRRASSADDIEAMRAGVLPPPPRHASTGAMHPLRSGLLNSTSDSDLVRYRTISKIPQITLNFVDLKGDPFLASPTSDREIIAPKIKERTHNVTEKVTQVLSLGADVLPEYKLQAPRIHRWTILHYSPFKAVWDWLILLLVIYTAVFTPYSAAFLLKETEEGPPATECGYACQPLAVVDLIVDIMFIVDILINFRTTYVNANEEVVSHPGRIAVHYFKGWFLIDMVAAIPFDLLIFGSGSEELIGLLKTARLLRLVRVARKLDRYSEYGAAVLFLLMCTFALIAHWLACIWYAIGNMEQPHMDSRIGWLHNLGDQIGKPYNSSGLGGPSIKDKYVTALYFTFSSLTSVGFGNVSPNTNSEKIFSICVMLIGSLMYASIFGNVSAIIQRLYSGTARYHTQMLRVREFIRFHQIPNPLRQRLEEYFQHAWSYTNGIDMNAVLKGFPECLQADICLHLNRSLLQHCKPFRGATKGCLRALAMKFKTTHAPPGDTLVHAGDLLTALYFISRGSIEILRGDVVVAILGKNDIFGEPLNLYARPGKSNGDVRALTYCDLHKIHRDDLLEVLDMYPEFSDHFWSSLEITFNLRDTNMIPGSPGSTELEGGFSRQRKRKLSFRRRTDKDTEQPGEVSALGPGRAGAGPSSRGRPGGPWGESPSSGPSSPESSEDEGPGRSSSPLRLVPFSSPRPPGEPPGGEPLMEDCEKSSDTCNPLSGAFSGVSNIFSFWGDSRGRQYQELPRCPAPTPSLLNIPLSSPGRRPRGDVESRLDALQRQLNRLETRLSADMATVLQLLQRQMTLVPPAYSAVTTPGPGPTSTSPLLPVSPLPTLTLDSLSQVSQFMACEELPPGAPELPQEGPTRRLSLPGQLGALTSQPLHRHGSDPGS
Structure (SMILES),Potency [1],Potency [2],Potency [3],Potency [4],Potency [5],Potency [6],outcome [7],Potency [8],Potency [9],Potency [10],Potency [11],Potency [12],Potency [13],Potency [14],max response [15],outcome [16],max response [17],max response [18],Potency [19],Potency [20]
c1ccc2c(c1)CCNC2,> 92 µM (inactive),> 92 µM (inactive),> 92 µM (inactive),> 92 µM (inactive),inactive,inactive,inactive,inactive,inactive,inactive,inactive,inactive,inactive,inactive,-9.85%,inactive,-4.26%,19.2% (inactive),inactive,–
Cc1ccc(N)c(N)c1,> 92 µM (inactive),9.63 µM (active),> 92 µM (inactive),> 92 µM (inactive),inactive,inactive,inactive,–,–,–,–,12.6 µM (active),inactive,–,-6.94%,inactive,1.53%,-10.9% (inactive),inactive,inactive
CSSC,> 92 µM (inactive),> 92 µM (inactive),> 92 µM (inactive),> 92 µM (inactive),inactive,inactive,inactive,inactive,inactive,inactive,inactive,inactive,inactive,inactive,1.16%,inactive,-12.8%,7.08% (inactive),inactive,inactive
CC(=O)CCC(C)=O,> 92 µM (inactive),> 92 µM (inactive),> 92 µM (inactive),> 92 µM (inactive),inactive,inactive,inactive,inactive,inactive,inactive,inactive,inactive,inactive,inactive,0.0938%,inactive,-1.17%,0.643% (inactive),inactive,inactive
CC(C)(OOC(C)(C)c1ccccc1)c1ccccc1,> 92 µM (inactive),> 92 µM (inactive),> 92 µM (inactive),> 92 µM (inactive),inactive,inactive,inactive,inactive,inactive,inactive,inactive,inactive,inactive,inactive,-7.49% and -13.6%,inactive,-11%,4.95% (inactive),15.8 µM (active),inactive
O=S(=O)(Cl)c1ccccc1,> 92 µM (inactive),> 92 µM (inactive),> 92 µM (inactive),> 92 µM (inactive),inactive,inactive,inactive,inactive,inactive,inactive,inactive,inactive,inactive,inactive,-12.3%,inactive,25.3% and -4.13%,-0.573% (inactive) and -10.4% (inactive),inactive,inactive
CC(C)C#N,> 92 µM (inactive),> 92 µM (inactive),> 92 µM (inactive),> 92 µM (inactive),inactive,inactive,inactive,inactive,inactive,inactive,inactive,inactive,inactive,inactive,-7.08%,inactive,-7.48%,2.91% (inactive),inactive,inactive
NNC(N)=S,> 92 µM (inactive),> 92 µM (inactive),> 92 µM (inactive),> 92 µM (inactive),inactive,inactive,inactive,inactive,inactive,inactive,inactive,inactive,inactive,inactive,–,–,6.4%,9.82% (inactive),inactive,inactive
Oc1cc(Cl)ccc1Cl,> 92 µM (inactive),> 92 µM (inactive),> 92 µM (inactive),> 92 µM (inactive),inactive,inactive,inactive,inactive,inactive,inactive,inactive,inactive,inactive,inactive,-10.2% and -8.32%,inactive,-4.84% and -5.75%,8.9% (inactive) and 7.36% (inactive),inactive,inactive
O=[N+]([O-])c1ccc(Cl)cc1,> 92 µM (inactive),> 92 µM (inactive),> 92 µM (inactive),> 92 µM (inactive),inactive,inactive,inactive,inactive,inactive,inactive,inactive,inactive,inactive,inactive,-17.3% and -9.79%,inactive,-1.92% and -4.79%,5.21% (inactive) and -2.59% (inactive),inactive,inactive
Nc1ccc(Oc2ccc(N)cc2)cc1,> 92 µM (inactive),> 92 µM (inactive),> 92 µM (inactive),> 92 µM (inactive),inactive,–,inactive,inactive,inactive,inactive,inactive,inactive,inactive,inactive,6.59% and -0.644%,inactive,-3.97% and -1.47%,4.6% (inactive) and -3% (inactive),inactive,–
ClCC(Cl)CCl,> 92 µM (inactive),> 92 µM (inactive),> 92 µM (inactive),> 92 µM (inactive),inactive,inactive,inactive,inactive,inactive,inactive,inactive,inactive,inactive,inactive,-14.4% and -17.5%,inactive,0.286% and -10.8%,11.2% (inactive) and -5.45% (inactive),inactive,inactive
CC(Cl)CCl (stereo not given),> 92 µM (inactive),> 92 µM (inactive),> 92 µM (inactive),> 92 µM (inactive),inactive,inactive,inactive,inactive,inactive,inactive,inactive,inactive,inactive,inactive,-14.1%,inactive,-10%,-6.12% (inactive),inactive,inactive
C=CC(=O)OCC(C)C,> 92 µM (inactive),> 92 µM (inactive),> 92 µM (inactive),> 92 µM (inactive),inactive,inactive,inactive,inactive,inactive,inactive,inactive,inactive,inactive,inactive,-3.12%,inactive,4.12%,5.4% (inactive),inactive,inactive
O=[N+]([O-])c1cccc(O)c1,> 92 µM (inactive),> 92 µM (inactive),> 92 µM (inactive),> 92 µM (inactive),inactive,inactive,inactive,inactive,inactive,inactive,inactive,inactive,inactive,inactive,0.893%,inactive,-2.66%,-5.97% (inactive),inactive,inactive
C=C(C)CCl,> 92 µM (inactive),> 92 µM (inactive),> 92 µM (inactive),> 92 µM (inactive),inactive,inactive,inactive,inactive,inactive,inactive,inactive,inactive,inactive,inactive,-6%,inactive,-2.4%,1.96% (inactive),inactive,inactive
